# Where “and” joins values, the source holds several entries; their conditions need not be identical. Equal values may be shown once. Inconclusive results are not listed. A call without a number means that no potency is given here. Calls of active or inactive are those of the source. Calls follow the shape of the dose curve; as a rule, active = well fitted inhibition curve with a large enough effect in the signal ratio in the repeat runs, with a control signal flat; inconclusive = weak or mixed curves, or effect the other way; inactive = flat fitted curve, though single readings scatter; the % refers to the signal ratio.
# Biological target: D(2) dopamine receptor (Homo sapiens) (UniProt P14416)
# Assay: Dopamine D2 receptor (DRD2) small molecule antagonists, cell-based qHTS assay (AID 1963595)
# Conditions: HEK293-DRD2 cAMP HTRF antagonist mode; series mostly up to 92.4 µM
# From the text: National Center for Advancing Translational Sciences [NCATS]
# Division of Preclinical Innovation [DPI]
# U.S. Environmental Protection Agency [EPA]
# National Institutes of Environmental Health Sciences [NIEHS]
# National Toxicology Program [NTP]
# U.S. Food and Drug Administration [FDA]
# DRD2 is the D2 subtype of the dopamine receptor, which is coupled to Gi subtype of G protein-coupled receptor. This G protein-coupled receptor inhibits adenylyl cyclase activity. The DRD2-HEK293 cell line stably expressing D2 dopamine receptor can be used for screening agonists and antagonists of interactions between D2 and its ligands. The Hek293-DRD2 cAMP assay is based on HTRF technology. It measures changes of cAMP accumulation in response to Gi coupled GPCR activation or inhibition.
# Tox21 Assay Protocol Summary:
# DRD2-Hek293 cells were dispensed at 600 cells/3uL/well in 1536-well white plates using a Multidrop Dispenser. After the assay plates were incubated at a 37 C/5% CO2 incubator for 24 h, 1 uL of Ro20-1724 at final concentration of 0.1 mM was transferred to the assay plate by a Flying Reagent Dispenser. Following Ro20-1724 addition, 23 nL of compound dissolved in DMSO, positive controls or DMSO only was added to the assay plates via Wako pintool station. The assay plates were incubated at room temperature for 10 min. Next, 1 uL of mixture of NKH477 (final concentration at 200 nM) and quinpirole (final concentration at 12 nM) was added into the plates. After the assay plates were incubated at room temperature for an additional 30 min, 2.5 ul/well of cAMP-d2 and 2.5 ul/well of anti-cAMP-cryptate were added respectively into the assay plates using a Flying Reagent Dispenser. The plates were incubated at room temperature for 1 h. The fluorescence intensity in the plates was measured at 340 nm excitation and 665 & 620 nm emission by an Envision plate reader.
# Potency is read from the fitted curve at half-maximal effect.
# Sequence of D(2) dopamine receptor (Homo sapiens) (P14416 whole entry, looked up): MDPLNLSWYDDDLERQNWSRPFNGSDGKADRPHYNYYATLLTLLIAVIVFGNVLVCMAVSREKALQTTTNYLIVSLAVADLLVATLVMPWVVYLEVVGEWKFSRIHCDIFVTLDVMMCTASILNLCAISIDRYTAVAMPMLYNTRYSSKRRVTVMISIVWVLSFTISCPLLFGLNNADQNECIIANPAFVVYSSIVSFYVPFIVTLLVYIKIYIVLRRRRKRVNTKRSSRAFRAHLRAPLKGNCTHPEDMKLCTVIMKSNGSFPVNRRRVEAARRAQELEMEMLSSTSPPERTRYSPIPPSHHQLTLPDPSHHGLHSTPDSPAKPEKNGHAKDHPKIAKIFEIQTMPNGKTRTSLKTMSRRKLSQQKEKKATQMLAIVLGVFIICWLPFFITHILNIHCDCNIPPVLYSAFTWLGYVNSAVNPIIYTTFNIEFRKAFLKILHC
Structure (SMILES),Potency,"activity change, negative = inhibition"
Nc1ccc(Cl)c(Cl)c1,inactive,–
CCCOC(=O)c1cncn1C(C)c1ccccc1 (stereo not given),inactive,–
C=CCc1ccc(OC)cc1,inactive,–
COP(=O)(CCC(=O)NCO)OC,inactive,–
CC(C)(C)C(=O)Cl,inactive,–
CCOC(=O)c1ccccc1N,inactive,–
CN(C)[C@@H]1C(=O)C(C(N)=O)=C(O)[C@@]2(O)C(=O)C3=C(O)c4c(O)cccc4[C@@](C)(O)[C@H]3[C@H](O)[C@@H]12,inactive,–
CC(C)(C)c1ccccc1O,inactive,–
Clc1ccccc1-c1nnc(-c2ccccc2Cl)nn1,inactive,–
CN1CC[C@]23c4c5ccc(O)c4O[C@H]2[C@@H](O)CC[C@H]3[C@H]1C5,inactive,–
Nc1ccccc1Cl,inactive,–
CCCC[N+]1(C)CCCC1 (tested in a mixture with another compound),inactive,–
CC(Cl)(Cl)C(=O)O,inactive,–
OCC(O)CCl (stereo not given),inactive,–
COC(=O)c1ccccc1C(=O)OC,inactive,–
Brc1c(Br)c(Br)c(Br)c(Br)c1Br,–,-0.734% [at 8.38 µM] (inactive)
N#CC(c1ccccc1)c1ccccc1,inactive,–
ClC(Cl)(Cl)C(Cl)(Cl)Cl,inactive,–
C=CC(=O)OC(C)(C)C,inactive,–
Sc1ccccc1,inactive,–

Structure (SMILES),Potency,"activity change, negative = inhibition"
CCCCC(CC)COC(=O)Cl (stereo not given),inactive,–
c1ccc(OP(Oc2ccccc2)Oc2ccccc2)cc1,inactive,–
CN(C)CCC#N,inactive,–
NCCOS(=O)(=O)O,inactive,–
COC(=O)NC(=S)Nc1ccccc1NC(=S)NC(=O)OC,inactive,–
ClCC1CO1 (stereo not given),inactive,–
COc1ccc(C=O)cc1OC,inactive,–
CC(C)(C)C(=O)C(Cl)Cl,inactive,–
CCC(=O)O[C@@H]1C=C2CCC3C(CCC4(C)C3CC[C@@H]4OC(=O)CC)C2CC1 (stereo not given in full),inactive,–
CCCCCCC1CCOC1=O (stereo not given),inactive,–
Cc1ccc([N+](=O)[O-])cc1C,inactive,–
CC(C)CCCCCCOC(=O)c1ccccc1C(=O)OCCCCCCC(C)C,inactive,–
C=CC(=O)OCC(CC)CCCC (stereo not given),inactive,–
CCCCCCCCCCCCCCCCCC(=O)O,inactive,–
CCC[CH2][Sn]([Cl])([CH2]CCC)[CH2]CCC,15.4 µM (active) and 19.3 µM (active),–
Cn1cc(-c2ccccc2)c(=O)c(-c2cccc(C(F)(F)F)c2)c1,inactive,–
CC(C)(N)Cc1ccccc1Cl,inactive,–
CC1OC(C)OC(C)O1 (stereo not given),inactive,–
CNC(=O)O/N=C/C(C)(C)SC,inactive,–
COP(=S)(OC)Oc1cc(Cl)c(Cl)cc1Cl,inactive,–
